Data taken from PubChem BioAssay AID1159580 (chemical genetic matrix, 2015).
Hit rate of the full screen: of about 5,500 compounds, about 2,000 (36%) were called active. Roughly 18% stayed inconclusive and do not appear here. Rule as the data show it: active = normalized growth mostly below about 0.91 (no sharp cut-off); inconclusive = no clear call, values can overlap the other calls; inactive = mostly above about 0.92. Some of the results follow.

Test: chemical genetic growth profiling, strain panel (AID 1159580);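 also: tested at 20 µM; growth read once vehicle control cultures reached saturation at 30 °C; 1 = growth at the plate median or of vehicle wells; lower values mean less growth of the strain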
Details: growth OD

Measured: normalized growth

COc1c(Cl)ccc(Cl)c1C(=O)O
inactive: S. cerevisiae deletion strains, locus YJR043C, strain POL32, stronger effect = lower value 1.01 | S. cerevisiae deletion strains, locus YJR075W, strain HOC1, stronger effect = lower value 0.971 | S. cerevisiae deletion strains, locus YKL009W, strain mrt4, stronger effect = lower value 1.02 | S. cerevisiae deletion strains, locus YKL068W, stronger effect = lower value 1.01 | S. cerevisiae deletion strains, locus YKL085W, strain MDH1 (second series), stronger effect = lower value 1.01 | S. cerevisiae deletion strains, locus YKL085W, strain MDH1, stronger effect = lower value 1.01 | S. cerevisiae deletion strains, locus YKL160W, strain elf1, stronger effect = lower value 0.988 | S. cerevisiae deletion strains, locus YKL190W, strain CNB1, stronger effect = lower value 1.01 | S. cerevisiae deletion strains, locus YKR001C, strain vps1, stronger effect = lower value 1.02 | S. cerevisiae deletion strains, locus YKR026C, strain gcn3, stronger effect = lower value 0.984 | S. cerevisiae deletion strains, locus YKR091W, strain srl3, stronger effect = lower value 0.985 | S. cerevisiae deletion strains, locus YLL001W, strain dnm1, stronger effect = lower value 0.995 | S. cerevisiae deletion strains, locus YLL026W, stronger effect = lower value 0.979 | S. cerevisiae deletion strains, locus YLL041C, strain sdh2, stronger effect = lower value 0.994 | S. cerevisiae deletion strains, locus YLR027C, strain aat2, stronger effect = lower value 0.982 | S. cerevisiae deletion strains, locus YLR039C, strain RIC1, stronger effect = lower value 1.06 | S. cerevisiae deletion strains, locus YLR058C, strain SHM2, stronger effect = lower value 1.02 | S. cerevisiae deletion strains, locus YLR102C, strain apc9, stronger effect = lower value 1.01 | S. cerevisiae deletion strains, locus YLR221C, strain rsa3, stronger effect = lower value 0.983 | S. cerevisiae deletion strains, locus YLR258W, strain gsy2, stronger effect = lower value 0.986 | S. cerevisiae deletion strains, locus YLR262C, strain YPT6 (second series), stronger effect = lower value 0.997 | S. cerevisiae deletion strains, locus YLR262C, strain YPT6, stronger effect = lower value 1.07 | S. cerevisiae deletion strains, locus YLR268W, strain sec22, stronger effect = lower value 1.03 | S. cerevisiae deletion strains, locus YLR320W, strain mms22, stronger effect = lower value 0.974 | S. cerevisiae deletion strains, locus YLR330W, strain CHS5, stronger effect = lower value 1.01 | S. cerevisiae deletion strains, locus YLR342W, strain FKS1 (second series), stronger effect = lower value 1.05 | S. cerevisiae deletion strains, locus YLR342W, strain FKS1, stronger effect = lower value 0.979 | S. cerevisiae deletion strains, locus YLR357W, strain rsc2, stronger effect = lower value 0.992 | S. cerevisiae deletion strains, locus YLR370C, strain arc18, stronger effect = lower value 0.986 | S. cerevisiae deletion strains, locus YLR371W, strain rom2, stronger effect = lower value 1.01 | S. cerevisiae deletion strains, locus YLR384C, strain iki3, stronger effect = lower value 0.985 | S. cerevisiae deletion strains, locus YLR418C, strain cdc73, stronger effect = lower value 1.02 | S. cerevisiae deletion strains, locus YML016C, strain PPZ1, stronger effect = lower value 1.01 | S. cerevisiae deletion strains, locus YML032C, strain rad52, stronger effect = lower value 1.02 | S. cerevisiae deletion strains, locus YML120C, strain ndi1, stronger effect = lower value 0.97 | S. cerevisiae deletion strains, locus YML124C, strain tub3, stronger effect = lower value 1.01 | S. cerevisiae deletion strains, locus YMR058W, strain fet3, stronger effect = lower value 0.979 | S. cerevisiae deletion strains, locus YMR078C, strain ctf18, stronger effect = lower value 1.02 | S. cerevisiae deletion strains, locus YMR125W, strain sto1, stronger effect = lower value 0.951 | S. cerevisiae deletion strains, locus YMR129W, stronger effect = lower value 0.987 | S. cerevisiae deletion strains, locus YMR205C, strain PFK2, stronger effect = lower value 0.975 | S. cerevisiae deletion strains, locus YMR223W, strain ubp8, stronger effect = lower value 1.01 | S. cerevisiae deletion strains, locus YMR231W, strain pep5, stronger effect = lower value 0.984 | S. cerevisiae deletion strains, locus YMR263W, strain SAP30, stronger effect = lower value 1.01 | S. cerevisiae deletion strains, locus YMR307W, strain GAS1, stronger effect = lower value 1.06 | S. cerevisiae deletion strains, locus YNL067W, strain RPL9B, stronger effect = lower value 1.01 | S. cerevisiae deletion strains, locus YNL071W, strain lat1, stronger effect = lower value 0.992 | S. cerevisiae deletion strains, locus YNL128W, strain TEP1, stronger effect = lower value 1 | S. cerevisiae deletion strains, locus YNL153C, strain GIM3, stronger effect = lower value 1.01 | S. cerevisiae deletion strains, locus YNL209W, strain ssb2, stronger effect = lower value 0.988 | S. cerevisiae deletion strains, locus YNL233W, strain BNI4, stronger effect = lower value 1.01 | S. cerevisiae deletion strains, locus YNL248C, strain rpa49, stronger effect = lower value 0.982 | S. cerevisiae deletion strains, locus YNL250W, strain rad50, stronger effect = lower value 1 | S. cerevisiae deletion strains, locus YNL271C, strain bni1, stronger effect = lower value 1.01 | S. cerevisiae deletion strains, locus YNL298W, strain CLA4, stronger effect = lower value 1.02 | S. cerevisiae deletion strains, locus YNL307C, strain MCK1, stronger effect = lower value 1.03 | S. cerevisiae deletion strains, locus YNL322C, strain KRE1 (second series), stronger effect = lower value 0.983 | S. cerevisiae deletion strains, locus YNL322C, strain KRE1, stronger effect = lower value 1.01 | S. cerevisiae deletion strains, locus YNR049C, strain mso1, stronger effect = lower value 0.977 | S. cerevisiae deletion strains, locus YNR052C, strain pop2, stronger effect = lower value 1.01 | S. cerevisiae deletion strains, locus YOL006C, strain TOP1, stronger effect = lower value 1.05 | S. cerevisiae deletion strains, locus YOL012C, strain htz1 0.945 | S. cerevisiae deletion strains, locus YOL147C, strain pex11, stronger effect = lower value 1.01 | S. cerevisiae deletion strains, locus YOR001W, strain rrp6, stronger effect = lower value 0.991 | S. cerevisiae deletion strains, locus YOR061W, strain CKA2, stronger effect = lower value 1.01 | S. cerevisiae deletion strains, locus YOR069W, strain VPS5, stronger effect = lower value 1 | S. cerevisiae deletion strains, locus YOR070C, strain gyp1, stronger effect = lower value 0.988 | S. cerevisiae deletion strains, locus YOR080W, strain dia2, stronger effect = lower value 0.969 | S. cerevisiae deletion strains, locus YOR083W, strain WHI5, stronger effect = lower value 0.988 | S. cerevisiae deletion strains, locus YOR106W, strain vam3, stronger effect = lower value 0.995 | S. cerevisiae deletion strains, locus YOR136W, strain idh2, stronger effect = lower value 1.01 | S. cerevisiae deletion strains, locus YOR144C, strain elg1, stronger effect = lower value 1.01 | S. cerevisiae deletion strains, locus YOR184W, strain ser1, stronger effect = lower value 1.02 | S. cerevisiae deletion strains, locus YOR265W, strain rbl2, stronger effect = lower value 0.976 | S. cerevisiae deletion strains, locus YOR270C, strain vph1, stronger effect = lower value 0.993 | S. cerevisiae deletion strains, locus YOR290C, strain snf2, stronger effect = lower value 0.997 | S. cerevisiae deletion strains, locus YOR316C, strain cot1, stronger effect = lower value 1.01 | S. cerevisiae deletion strains, locus YPL051W, strain arl3, stronger effect = lower value 0.995 | S. cerevisiae deletion strains, locus YPL055C, strain LGE1, stronger effect = lower value 1.02 | S. cerevisiae deletion strains, locus YPL078C, strain atp4, stronger effect = lower value 0.982 | S. cerevisiae deletion strains, locus YPL106C, strain sse1, stronger effect = lower value 0.979 | S. cerevisiae deletion strains, locus YPL240C, strain hsp82, stronger effect = lower value 0.997 | S. cerevisiae deletion strains, locus YPL241C, strain CIN2, stronger effect = lower value 1.01 | S. cerevisiae deletion strains, locus YPR119W, strain clb2, stronger effect = lower value 1.01 | S. cerevisiae deletion strains, locus YPR141C, strain kar3, stronger effect = lower value 1.02 | S. cerevisiae deletion strains, locus YPR163C, strain tif3, stronger effect = lower value 1.01 | S. cerevisiae deletion strains, locus YPR167C, strain met16, stronger effect = lower value 1.01 | S. cerevisiae deletion strains, strain wtn01, stronger effect = lower value 1.01 | S. cerevisiae strains, strain wild type, stronger effect = lower value 1.01
